Source: PubChem BioAssay AID488896 (Broad Institute, 2010)
Hit rate of the full screen: of about 320,000 compounds, about 3,100 (0.97%) were called active. The sample holds actives, similar compounds and a random draw of the others, so the mix is not that of the screen.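 How the source made its calls: active means mean replicate inhibition of at least 70% and a set share of replicates each scoring 70 or more; inconclusive means meets just one of the two criteria; inactive means fails both criteria.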 Non-standard residues stand in square brackets, D forms with d. Residues, ends and D or L forms follow the SMILES beside them. ξ: configuration not given here. Ac5c = NC1(C(=O)O)CCCC1; ξS = NC(CO)C(=O)O

Molecular target: Scavenger receptor class B member 1 (Mus musculus) (UniProt Q61009)
Sequence (Q61009 whole entry, looked up): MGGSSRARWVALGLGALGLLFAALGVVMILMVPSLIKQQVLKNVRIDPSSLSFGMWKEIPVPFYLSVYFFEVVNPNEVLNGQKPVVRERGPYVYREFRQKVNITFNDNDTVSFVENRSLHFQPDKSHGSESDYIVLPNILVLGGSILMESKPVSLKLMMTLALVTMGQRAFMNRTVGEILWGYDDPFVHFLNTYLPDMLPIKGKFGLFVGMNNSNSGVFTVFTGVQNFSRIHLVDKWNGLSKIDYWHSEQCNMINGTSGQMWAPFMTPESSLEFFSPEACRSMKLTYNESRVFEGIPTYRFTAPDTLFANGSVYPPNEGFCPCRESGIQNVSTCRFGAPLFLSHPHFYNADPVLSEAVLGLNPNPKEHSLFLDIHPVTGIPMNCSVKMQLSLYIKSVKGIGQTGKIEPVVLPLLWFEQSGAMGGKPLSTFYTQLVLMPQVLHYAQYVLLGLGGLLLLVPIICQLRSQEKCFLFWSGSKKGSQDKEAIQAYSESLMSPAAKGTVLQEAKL
Assay: inhibitors of SR-BI mediated HDL lipid uptake, primary screen, ldlA[mSR-BI] cells, fluorescence, single point (AID 488896);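 further: 0% = median of neutral control wells and 100% = median of positive control wells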
Conditions: ldlA[mSR-BI] CHO cells, DiI-HDL uptake fluorescence, 3 h; at 12.5 µM; stronger effect = higher value

inhibition, active:
COc1cc(/C=N/NC(=O)Nc2ccccc2)ccc1OCCOc1ccccc1C 71.4%
COc1ccc2oc(C(=O)OCC(=O)N(CC(C)C)c3c(N)n(Cc4ccccc4)c(=O)[nH]c3=O)c(C)c2c1 71%
CCCCCCC(=O)Nc1nc(C)c(-c2csc(Nc3cc(Cl)ccc3OC)n2)s1 97.4%
CN=c1scc(-c2cc(OC)ccc2OC)n1/N=C/c1c(C)[nH]c2ccccc12 77.2%
CCCOC(=O)c1[nH]c2c(c1C)C(=O)CC(c1cc(OC)c(OC)c(OC)c1)C2 (stereo unspecified) 81.3%
Brc1ccc(-c2csc(N/N=C/c3ccc4c(c3)OCO4)n2)cc1 79.4%
O=C(N/N=C/c1cc([N+](=O)[O-])ccc1O)/C(=C\c1cccs1)NC(=O)c1ccccc1 113%
COc1ccc(OC)c(-c2csc(NC(=O)C3=NNC(=O)CC3)n2)c1 74.1%
O=C(NNC(=O)c1ccccc1O)c1ccccc1O 124%

inhibition, inactive:
c1ccc2c(c1)OC1OC2Oc2ccccc21 -7.46%
COc1cccc(N(CC(=O)NC2CCCC2)C(=O)CCCC(=O)Nc2ccccn2)c1 21.1%
O=C(NN=Cc1ccccc1)c1ccccc1 -4.39%
CCCC(=O)N(CCN1CCOCC1)c1nc2ccc(OCC)cc2s1 40.2%
O=c1oc2ccccc2c(=O)c2ccccc12 -23.4%
CCOc1cc(/C=N/NC(=O)c2cccc(S(=O)(=O)N3CCOCC3)c2)ccc1OCC(=O)N(C)C 23.7%
Cn1c(N)cc(=O)n(C)c1=S -17.8%
O=[N+]([O-])c1cccc(C=NN=Cc2ccccc2O)c1 45.3%
Cc1nc(Cl)cc(N/N=C/c2ccccc2)n1 15.7%
CC[C@]12c3[nH]c4cc(CCC(=O)N(C)C)ccc4c3CCN1C(=O)[C@@H](CC(=O)NCC13CC4CC(CC(C4)C1)C3)C[C@@H]2C(=O)N1CCN(C(=O)C2CC2)CC1 1.08%
O=C(O)C(CCc1ccccn1)c1ccccc1 (stereo unspecified) 11.9%
CCC(C)C1(C2CCCC2)NC(=O)NC1=O (stereo unspecified) -1.25%
C#CCOCCOCCOCCNc1nc(N2CCN(C(=O)Cn3cc(CCO)nn3)CC2)nc(N2CCN(C(=O)Cn3cc(CCCN=C(N)N)nn3)CC2)n1 -17.5%
CC1(C)C(=O)CCC2(C)C1=CCC1C2C(=O)CC2(C)C1CCC2(O)C(=O)CO (stereo unspecified) -7.32%
O=C1OCC2=C1C(c1ccc(Cl)cc1)c1cc3c(cc1O2)OCO3 (stereo unspecified) 14%
Cc1cccc(S(=O)(=O)CC(=O)Nc2nc(-c3ccccc3)cs2)c1 -18%
NC(=O)C1CCN(C(=O)c2cc(S(=O)(=O)N3CCN(c4ccccc4)CC3)ccc2Cl)CC1 -3.45%
CC1(C)Cc2cccc(OCC(=O)NCc3ccccc3)c2O1 3.02%
COc1ccc(S(=O)(=O)N2CCC(C(=O)OCC(=O)c3ccccc3)CC2)cc1[N+](=O)[O-] -14.3%
CC(=NNC(=S)N1CCCCCC1)c1ccccn1 22.4%
CCN1CCC(O)(/C=C/c2ccc(C)cc2)C(C(=O)/C=C/c2ccc(C)cc2)C1 (stereo unspecified) 24.5%
O=C(NCc1ccco1)c1ccc(Cn2c(=O)c3sccc3n(Cc3ccc(F)cc3)c2=O)cc1 28.8%
COc1ccc(-c2ccc3c(c2)C2CC3CCN2CCC#N)cc1 (stereo unspecified) 33.2%
CCOC(=O)C(CO)NC(=O)C1(NC(C)=O)CCCC1 (stereo unspecified) (Ac-[Ac5c]-[ξS]-OEt) -1.77%
O=C(NCCCN1CCOCC1)c1ccc(N2CCCC2)c([N+](=O)[O-])c1 -14.3%
CCNCCC(=O)N1c2ccccc2Sc2ccc(NC(=O)OCC)cc21 -8.72%
COc1ccc(OC)c(Cc2cnc3nc(N)nc(N)c3c2C)c1 25.9%
Cc1cccc(NC(=O)Nc2ccc(OCc3ccccc3)cc2)n1 17.6%
O=S(=O)(Nc1ccc2ccccc2c1)N1CCCCC1 1.03%
COc1cc(OC)cc(-c2sc3ccc(OC)cc3c2-c2ccc3cc[nH]c3c2)c1 58.8%
CC(=O)N1CCN(C(=O)c2cc(-c3ccc(Cl)s3)nc3ccccc23)CC1 33.7%
CSCCC(NC(=O)COc1ccccc1)C(=O)N1CCN(c2cccc(C(F)(F)F)c2)CC1 (stereo unspecified) 13.3%
